“And” between values parts separate entries of the source, which are not always exact repeats. Equal entries are not always repeated. Out of some 340,000 compounds screened, about 2,100 (0.62%) were called active. Only a sample is shown. Measured potencies and affinities stand elsewhere. Values without a mark were called inactive.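 How the source made its calls: active means first-screen hits whose inhibition reached a set limit at any dose in the follow-up dose series; inconclusive means inhibition above the set first-screen limit but never retested; inactive means the rest.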

In this assay the target is Rac GTPase-activating protein 1 (Homo sapiens) (UniProt Q9H0H5). The assay is described as follows: blockers of MgcRacGAP-driven Rac1 GTP hydrolysis – biochemical, ADP Hunter fluorescence, primary and confirmatory, confirmation (AID 624330).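 Further: fluorescence reports GDP produced by GAP-driven GTP hydrolysis.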 The settings on record: MgcRacGAP-stimulated Rac1 GTP hydrolysis, at 30 µM, hits give high values, GST-tagged Rac1 F28L mutant substrate.
Rac GTPase-activating protein 1 (Homo sapiens), sequence (Q9H0H5 whole entry, looked up): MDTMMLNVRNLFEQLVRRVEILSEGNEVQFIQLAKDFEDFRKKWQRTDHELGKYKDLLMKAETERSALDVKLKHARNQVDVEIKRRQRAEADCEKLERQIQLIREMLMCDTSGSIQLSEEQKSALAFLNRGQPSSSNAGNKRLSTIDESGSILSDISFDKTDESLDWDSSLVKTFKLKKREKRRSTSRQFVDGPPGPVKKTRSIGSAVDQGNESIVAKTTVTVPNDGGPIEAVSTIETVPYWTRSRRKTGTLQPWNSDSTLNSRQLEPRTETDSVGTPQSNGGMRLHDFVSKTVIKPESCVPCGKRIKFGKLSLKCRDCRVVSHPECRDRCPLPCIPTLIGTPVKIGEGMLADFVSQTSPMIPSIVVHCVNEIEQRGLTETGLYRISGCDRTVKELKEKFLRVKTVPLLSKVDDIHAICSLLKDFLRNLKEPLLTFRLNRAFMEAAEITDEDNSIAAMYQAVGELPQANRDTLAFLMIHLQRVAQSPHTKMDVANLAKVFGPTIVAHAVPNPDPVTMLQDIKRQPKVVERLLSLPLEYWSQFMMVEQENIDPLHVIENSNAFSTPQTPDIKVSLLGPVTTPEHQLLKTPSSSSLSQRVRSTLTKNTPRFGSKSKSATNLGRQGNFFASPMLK
A word on the inhibition: it is the change of the read-out against control, counted positive when it falls. With `CC(C)Sc1oc(-c2ccco2)nc1S(=O)(=O)c1ccc(F)cc1`, the inhibition is 9.8%.

On to `COc1cc2nc(NC(=O)c3ccc(Cl)cc3)sc(=O)c2cc1OC`, for which the inhibition is 12.1%. As for `Cc1cccc(OC(C)C(=O)Nc2nc(-c3ccncc3)cs2)c1` (stereo not drawn), the inhibition was 5.11%. In the case of `Cc1cccc(Cn2c(N(C)Cc3ccccc3)nc3c2c(=O)[nH]c(=O)n3C)c1`, the inhibition was 10.6%.

As for `C=CCn1c(Cc2ccc(OCC)cc2)nnc1SCC(N)=O`, the inhibition is 4.65%. As for `Cc1c(Cl)cccc1NC(=S)N1CCN(Cc2ccccc2)CC1`, the inhibition is 6.91%.

As to `COc1cc(/C=N/NC(=O)CCC(=O)Nc2ccc(C)cc2)ccc1O`, the inhibition was 26.5%.

Take `O=C(CCC(=O)Nc1ccc(Br)cc1)N/N=C/c1ccc(F)cc1`: the inhibition was 3.09%.

Turning to `O=C(CCC(=O)Nc1ccc(Br)cc1)N/N=C/c1ccc(O)cc1`, the inhibition was 22.7%. With `Cc1nc(CC(=O)N/N=C/c2ccc(OCC(=O)O)cc2)cs1` the figure was -8.35%; with `O=C(Cc1ccccc1)NN=Cc1ccccc1`, -1.49%. Consider `O=C(CCC(=O)Nc1ccc(F)cc1)N/N=C/c1ccc(Br)cc1`, for which the inhibition was 3.6%. With `Cc1ccc(NC(=O)CCC(=O)N/N=C/c2cccnc2)cc1`, the inhibition is 1.87%. With `COc1cc(/C=N/NC(=O)CCC(=O)Nc2ccc(Br)cc2)ccc1O` the figure was 25.9%; with `Cc1ccc(Cl)cc1N1CCN(C(=O)C2CCN(S(=O)(=O)c3cnc[nH]3)CC2)CC1`, -2.49%; with `COc1cc(C(=O)OC(C)C(=O)NC2CCCCC2C)c([N+](=O)[O-])cc1OC` (stereo not drawn), -4.78%.

Take `Cc1cccc(C)c1NC(=O)N1CC=CCC1`: the inhibition is 8.07%. `CCc1c(C)nc(N2CCN(c3ccccc3)CC2)[nH]c1=O`: the inhibition is -0.57%. In the case of `Cc1cc(=O)[nH]c2c1c(-c1ccccc1)nn2C`, the inhibition was 4.24%. With `O=C1CN(C(=O)c2ccc(F)cc2)c2ccccc2N1` the figure was 12.4%; with `CC(=O)Nc1cccc(NC(=O)c2csc(C)c2)c1`, 8.66%. As for `O=C(O)c1ccc(N2CCCCC2)cc1O`, the figure is 10.7%. On to `COC(=O)[C@@]1(C)[C@H]2C(=O)N(C)C(=O)[C@H]2[C@H]2CN(C)C(=NC3CCCCC3)N21`, for which the inhibition was 9.12%. Turning to `N#Cc1cnn(-c2nc3sc4c(c3c(=O)[nH]2)CCCC4)c1N`, the inhibition is 11.7%. `CN1C(=O)CCS(=O)(=O)C1c1ccc(Cl)c(Cl)c1` (stereo not drawn): the inhibition was 8.53%. With `COc1ccc(NC(=O)CSc2nc3c(c(=O)n(C)c(=O)n3C)n2C)c(OC)c1` the figure was 4.73%. With `O=C(CC(=O)Nc1cccc(Cl)c1)N/N=C\c1ccccc1` the figure was 1.72%; with `CCOc1ccc(/C=N/NC(=O)CC(=O)Nc2ccc(Cl)c(Cl)c2)cc1`, 4.45%. For the molecule `CC(C)(C)OC(=O)N1CCC(C(=O)N[C@@H](Cc2ccccc2)C(=O)O)CC1`, the inhibition is 4.57%. Consider `CCC(CC)C(=O)c1c[nH]c(C(=O)O)c1`, for which the inhibition is 6.73%. As to `Cc1[nH]c2ccccc2c1-c1csc(NC(=O)CN2CCOCC2)n1`, the inhibition is 25.6%. In the case of `Cc1[nH]c2ccccc2c1-c1csc(NC(=O)CSCC(=O)O)n1`, the inhibition was 19.6%. With `CCOc1ccc(NC(=O)c2ccc(F)c(S(=O)(=O)N3CCCC3)c2)cc1` the figure was 10.8%; with `CC(=O)Nc1ccc2c(=O)n(-c3ccccc3)sc2c1`, 23.5%; with `CC(=O)Nc1ccc(-n2c(=O)c3ccccc3c3ccccc3c2=O)cc1`, 8.38%. As for `O=c1nc(-c2ccccc2Cl)c2cc(F)ccc2[nH]1`, the figure is 9.68%; as for `O=c1[nH]n(-c2ccccc2Cl)c(=O)c2ccccc12`, 4.42%.

For `COc1ccc(N2C(=O)C(F)(F)C2c2cccc(F)c2)cc1` (stereo not drawn), the inhibition is 5.49%. As for `COc1ccc(Oc2c(Cl)cnn(-c3ccc(F)cc3)c2=O)cc1`, the figure is 4.49%. Regarding `N#Cc1ccc2c(=O)n(-c3ccccc3)sc2c1`, the inhibition is 22.6%. With `O=C(c1sc2cc(F)ccc2c1Cl)N1CCN(c2ccccc2)CC1` the figure was -1.95%; with `Cc1cccc(CSC2=NCCN2C(=O)c2ccc(S(=O)(=O)N(C)C)cc2)c1`, 4.49%; with `CCOC(=O)CNC(=O)Cn1cnc2c(nnn2-c2ccc(C)cc2)c1=O`, 1.26%. With `COCCOCC(O)CN1CCN(c2ccc(C)cc2)CC1` (stereo not drawn) the figure was 24.5%.

As to `C[C@@H]1CN([C@@H](C)CO)C(=O)CCCn2nncc2CO[C@H]1CN(C)C(=O)OCc1ccccc1`, the inhibition was 7.03%. With `CN1CCN(S(=O)(=O)c2cccc(C(=O)N(C)CC(=O)Nc3ccc(F)c(F)c3F)c2)CC1` the figure was 9.79%. On to `Cc1ccc2nc(SCC(=O)NCc3ccc(F)cc3)nc(=O)n2c1`, for which the inhibition is 6.12%. As to `Cc1ccc(C(=O)Nc2ccc(N3CCOCC3)cc2)cc1S(=O)(=O)N1CCCCC1`, the inhibition was 3.29%. As to `O=c1c2cc(F)ccc2sn1-c1ccc(F)cc1`, the inhibition is 30.6%.

As for `O=c1c2cc(C(F)(F)F)ccc2sn1-c1ccccc1`, the inhibition is 24.6%. On to `OCCOCCN1CCN(C2=Nc3ccccc3Sc3ccccc32)CC1`, for which the inhibition was -0.15% and -4.72%. As for `OCCOCCN1CCN(C(=S)Nc2ccccc2)CC1`, the figure is 6.01%; as for `COC(=O)C1CCN(Cc2cn(Cc3ccccc3)nc2-c2cc3ccccc3o2)CC1`, 13.5%. With `COCCNC(=O)C(OC(=O)c1nsc(Cl)c1Cl)C(C)C` (stereo not drawn) the figure was 10.9%. Take `CCCN(CC(=O)Nc1cc(Cl)ccc1Cl)C(=O)c1ccc(N2CCCC2=O)cc1`: the inhibition was 3.44%.

Regarding `COc1cc(/C=N/NC(=O)c2cc(-c3cccc(Br)c3)nc3ccccc23)cc(OC)c1O`, the inhibition was 13.9%.

Turning to `O=C1NC(=O)C(=Cc2ccc(Cl)cc2Cl)S1`, the inhibition was 7.66%. With `O=C1NC(=S)SC1=Cc1ccc(F)cc1` the figure was 15.8%. With `Cc1cc(/C=C2\SC(=S)NC2=O)c(C)n1C` the figure was 26.3%; with `Cc1nn(C)cc1/C=C1\SC(=S)NC1=O`, -1.15%; with `O=C1NC(=S)SC1=Cc1ccc(Cl)cc1`, 8.39%.

Regarding `O=C1NC(=S)SC1=Cc1cc(Br)ccc1O`, the inhibition was 16.8%. As for `Cc1cccc(NC(=O)CN2C(=O)NC(C)(c3ccc4c(c3)OCO4)C2=O)c1` (stereo not drawn), the inhibition is 3.23%. As for `O=C(CSc1ncn[nH]1)N1CCN(c2nnc(-c3ccccc3)c3ccccc23)CC1`, the figure is 11.7%; as for `Cc1cc(C)nc(N/N=C/C2=C(N3CCOCC3)C(=C/c3ccccc3)/CC2)n1`, 9.21%; as for `COc1ccc(N=C2C(=O)N3c4c(cccc42)C(C)=CC3(C)C)cc1`, 13.7%. With `C=CCN(Cc1nc(-c2ccc(OC)cc2)no1)C(=O)c1ccc2c(c1)OCO2` the figure was 2.96%; with `Clc1ccc(/C=N/N2CCN(Cc3ccccc3Cl)CC2)cc1`, 12%; with `Cn1cccc1/C=N/N1CCN(Cc2ccccc2)CC1`, 23%. With `Cn1cccc1/C=N/N1CCN(Cc2cccc3ccccc23)CC1` the figure was 25.4%. For the molecule `CCN(CC)c1ccc(/C=N/N2CCN(Cc3ccccc3Cl)CC2)cc1`, the inhibition was -3.36%. With `Cc1ccc(NC(=S)NCc2ccc3c(c2)cc(C)n3C)c(C)c1` the figure was 9.16%; with `O=C(COC(=O)c1ccc(O)cc1)Nc1cccc(S(=O)(=O)N2CCCCC2)c1`, 5.81%. As for `C=C(C)c1ccc(C(C)(C)NC(=O)N(Cc2ccccc2)Cc2ccco2)cc1`, the figure is 0.01%. As for `C/C(=C/c1oc2ccc(O)cc2c1[N+](=O)[O-])N(C)C`, the figure is 14.9%; as for `CC(=O)Oc1ccc2oc(/C=C/N(C)C)c([N+](=O)[O-])c2c1`, 16.9%; as for `CCN(CC)S(=O)(=O)c1ccc(NC2=NS(=O)(=O)c3ccccc32)cc1`, 1.99%. Turning to `O=S1(=O)N=C(Nc2ccc(N3CCOCC3)cc2)c2ccccc21`, the inhibition is 2.07%. With `CC(=O)Nc1ccc(NC2=CC(=O)CC(C)(C)C2)cc1` the figure was 7.91%; with `CC1(C)CC(=O)C=C(Nc2ccc(F)cc2)C1`, -10%; with `N#CCc1ccc(Oc2ccc([N+](=O)[O-])cn2)cc1`, 5.55%. For the molecule `Cc1oc(-c2ccccc2)nc1C(=O)OCC(=O)NCc1ccc(Cl)cc1`, the inhibition is -0.87%.

Regarding `CCCCn1c(N)c(N(CC(C)C)C(=O)c2ccc(Cl)c(S(=O)(=O)N3CCCC3)c2)c(=O)[nH]c1=O`, the inhibition was 5.8%. As for `O=C(C1CCCN(Cc2ccccc2)C1)N1CCCCC1` (stereo not drawn), the figure is 21.6%; as for `COc1ccc(CN2CCCC(C(=O)N(C)Cc3ccccc3)C2)cc1OC` (stereo not drawn), 27.7%; as for `O=C(C1CCCN(Cc2ccc(Cl)cc2)C1)N1CCCCC1` (stereo not drawn), 24.9%. With `COc1ccc(CN2CCCC(C(=O)N3CCCCC3)C2)cc1` (stereo not drawn) the figure was 26.1%; with `CN(Cc1ccccc1)C(=O)C1CCCN(Cc2cccc(Cl)c2)C1` (stereo not drawn), 3.69%.

As to `COc1cccc(CN2CCCC(C(=O)N3CCCCC3)C2)c1` (stereo not drawn), the inhibition was 22.1%.

As to `O=C(NNC(=O)c1cc2ccccc2o1)c1ccncc1`, the inhibition is 3.59%. With `Cc1cc(C[n+]2ccsc2N)c2ncccc2c1` the figure was 4.36%. In the case of `NC(=O)CC(NC(=O)c1ccc(Br)cc1)c1ccc(N2CCN(c3ccccn3)CC2)c([N+](=O)[O-])c1` (stereo not drawn), the inhibition is 4.07%. As to `O=C(NNC(=O)c1ccc([N+](=O)[O-])cc1)NC1CCCCC1`, the inhibition was 1.53%.

With `CCCC1NC(=O)c2cccnc2-n2c1nc1ccc(Cl)cc1c2=O` (stereo not drawn), the inhibition is 13.8%.

Take `Cc1ccc(C)c(-n2nnc3ccccc3c2=O)c1`: the inhibition is 2.95%. On to `Cc1ccc(C)c(N2CC(=O)N(c3cc(C)ccc3C)CC2=O)c1`, for which the inhibition is 1.32%. As for `Cc1ccc(N2C(=O)CCC2=O)c(C)c1`, the figure is 4.77%; as for `Cc1ccc(-n2c(C)cc(=O)cc2C)c(C)c1`, 6.02%.

For the origin of these results see PubChem BioAssay AID624330 (Southern Research Specialized Biocontainment Screening …, 2012).
